# High-throughput results: PubChem BioAssay, National Center for Advancing Translational Sciences (NCATS)
# In the library only some 1.8% were active in any assay of this set; here they are far more common.
# rTrxR1 inhibitor: blocks rat thioredoxin reductase 1. AID 588453. recombinant rTrxR1, NADPH fluorescence consumption, selenite substrate. actives 1% (n = 390,000). O89049. Potency, µM (titrated, usually from 114 µM), usual class: inhibitors; further: nearly all actives have a fitted effect of over 65% in size
# Target sequence (O89049 whole entry, looked up): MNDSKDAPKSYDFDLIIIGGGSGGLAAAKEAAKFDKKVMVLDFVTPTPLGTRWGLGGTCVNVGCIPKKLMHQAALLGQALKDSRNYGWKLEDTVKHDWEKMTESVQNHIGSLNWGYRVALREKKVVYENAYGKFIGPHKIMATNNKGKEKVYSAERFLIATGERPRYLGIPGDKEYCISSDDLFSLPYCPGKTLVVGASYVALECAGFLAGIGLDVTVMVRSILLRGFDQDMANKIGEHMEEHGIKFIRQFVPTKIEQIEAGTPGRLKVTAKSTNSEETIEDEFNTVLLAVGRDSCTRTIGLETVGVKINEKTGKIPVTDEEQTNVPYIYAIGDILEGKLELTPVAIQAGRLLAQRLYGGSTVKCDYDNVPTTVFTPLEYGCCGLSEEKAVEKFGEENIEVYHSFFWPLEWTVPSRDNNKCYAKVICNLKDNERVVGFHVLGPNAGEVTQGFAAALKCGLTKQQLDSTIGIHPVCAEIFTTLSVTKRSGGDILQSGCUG
#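 Rat TrxR1 (90 nM in the dispensed reagent) was pre-reduced with 400 uM NADPH for 5 min at room temperature, then incubated with compound for 15 min. After 400 uM selenite was added, NADPH fluorescence (Ex 340/Em 450 nm) was followed for 8 min.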
# KAT2A inh: blocks human GCN5L2 histone acetyltransferase; Potency, µM (highest dose often 58.9 µM), most hits filed as inhibitors; actives 0.21% (n = 390,000); Q92830; GCN5L2 HAT assay, ThioGlo1 CoA-SH fluorescence
#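 Titration-based screen in which CoA formation is detected via maleimide probe ThioGlo1 (50uM) turning fluorescent on thiol reaction; substrates H3(1-25) 75uM and acetyl-CoA 70uM, GCN5L2 20nM, 20 min incubation at room temperature.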
# TrxR1 substrate: substrates of rat thioredoxin reductase 1; Potency, µM (top dose mostly 114 µM); purified TrxR1 substrate turnover, NADPH consumption readout; O89049; actives 0.01% (n = 390,000); further: nearly all actives have a fitted effect of over 50% in size
#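 Rat TrxR1, dispensed at 90 nM, was prereduced with 400 uM NADPH (final) for 5 min at ~22 deg C, then incubated with compound 15 min before 400 uM selenite. A first-read NADPH fluorescence drop versus no-compound background flagged substrates.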
# VDR inh: blocks the human vitamin D receptor | P11473 | VDR-SRC2-3 peptide fluorescence polarization, 2 h | AID 504847 | Potency, µM, actives largely listed as inhibitors | actives 0.93% (n = 400,000)
#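 The screen uses fluorescence polarization to detect compounds that interfere with recruitment of the SRC2-3 coactivator peptide to VDR; plates are read after 2 h at room temperature.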
# Hits are given with their value; . = inactive; ? = inconclusive; / = not tested or not shown; ! = repeats disagree; [ ] = remark or other dose. The call rests on the fitted dose curve; in most records, active means well fitted curve in the direction sought with a large enough effect; inconclusive means small, poorly fitted or top-dose-only effect, or another doubt; inactive means no such curve, though single readings can be large; an effect the other way counts as inactive or inconclusive.
SMILES,rTrxR1 inhibitor,KAT2A inh,TrxR1 substrate,VDR inh
CCOc1ccc(C(=O)NN2C(=O)C3C4C=CC(O4)C3C2=O)cc1 (configuration not stated),20µM,.,.,.
COc1ccccc1/C=C/C=C1\Oc2c(ccc(O)c2CN(C)C)C1=O,?,.,.,.
N#C/C(=C/c1ccc(C(=O)O)cc1)C(=O)NCc1ccccc1,.,.,.,.
CCN(CC)c1ccc(/C=C/c2ccc3ccccc3n2)cc1,.,/,.,/
CN(C)S(=O)(=O)c1cc(NC(=O)COC(=O)/C=C/c2ccco2)ccc1Cl,3.5µM,.,.,?
C=C1CCN(C(Cc2ccccc2)C(=O)NCc2ccc(Cl)cc2)S(=O)(=O)c2ccccc21 (configuration not stated),.,/,.,.
COC(=O)c1ccc(NC(=O)c2nc(S(=O)(=O)Cc3ccccc3F)ncc2Cl)cc1,8.91µM,/,.,/
Cc1ccnc(SCC(=O)c2cccc([N+](=O)[O-])c2)n1,.[11.4 µM],.,.[11.4 µM],.
COc1ccc(NC(=O)COc2ccccc2C(=O)Nc2ccccc2)cc1,.,/,.,/
CN(C)c1ccc(/C=C/c2sc3ccccc3[n+]2Cc2ccccc2)cc1,.,/,.,/
CCCCCCNC(=O)N[C@@H](C(=O)NCCC[C@H]1CN2C(=NC[C@@H]2Cc2ccccc2)N1CCc1cccc(OC)c1)C(C)C,?,39.8µM,.,?
CCCCCCC(=O)N1C/C=C\C(c2ccc(OC)cc2)N(Cc2ccc(F)cc2)C(=O)C1Cc1ccccc1 (configuration not stated),.,/,.,.
CC1(C)CCC(c2ccc(Cl)cc2)=C(CN2CCN(c3ccc(C(=O)NS(=O)(=O)c4ccc(N[C@H](CCN5CCOCC5)CSc5ccccc5)c(S(=O)(=O)C(F)(F)F)c4)cc3)CC2)C1,.,/,.,/
Oc1c(C(c2ccccc2Cl)N2CCCC2)ccc2cccnc12 (configuration not stated),7.08µM,.,.,?
COc1ccc(CCNC(=O)c2ccc3c(c2)NC(=O)C(CSCc2cc(C)ccc2C)N3)cc1OC (configuration not stated),/,28.2µM,/,/
Cc1ccc(C(=O)c2cc([N+](=O)[O-])ccc2N2CC(C)OC(C)C2)cc1 (configuration not stated),.,.,.,89.1µM
Fc1ccccc1Nc1nc(Cl)nc(Cl)n1,.,.,.,70.8µM
C=CCNc1nnc(SC2CC(=O)N(c3ccc(OCCC)cc3)C2=O)s1 (configuration not stated),7.1µM,.,.,.
O=C1N=C(N2CCOCC2)S/C1=C/c1ccc(-c2ccccc2Cl)o1,.,.,.,.
Cc1ccc(C)c(/C=C/C(=O)c2ccccc(=O)c2O)c1,50µM,.,.,45µM
COC(=O)CCC/C=C1/SCC(NC(=O)c2ccccc2)C1=O (configuration not stated),25.1µM,?,.,89.1µM
NC(=O)N/N=C/c1ccc([N+](=O)[O-])o1,7.08µM,?,.,.
CC(C)C[C@H](NC(=O)[C@H](CC(C)C)NC(=O)[C@H](Cc1ccc(O)cc1)NC(=O)CNC(=O)[C@H](C)NC(=O)[C@H](CO)NC(=O)[C@H](CC(N)=O)NC(=O)[C@H](CC(C)C)NC(=O)[C@@H](NC(=O)[C@H](Cc1c[nH]c2ccccc12)NC(=O)CN)[C@@H](C)O)C(=O)NCC(=O)N1CCC[C@H]1C(=O)N1CCC[C@H]1C(=O)N1CCC[C@H]1C(=O)NCC(=O)N[C@@H](Cc1ccccc1)C(=O)N[C@@H](CO)C(=O)N1CCC[C@H]1C(=O)N[C@@H](Cc1ccccc1)C(=O)N[C@@H](CCCNC(=N)N)C(N)=O,/,.,/,.
COc1ccc(C2=NN(C(C#N)c3ccc(OC)c(OC)c3)C(c3ccccc3)C2)cc1 (configuration not stated),?,.,.,.
O=C1/C(=C/N(C(=O)c2ccco2)c2ccc(Br)cc2)Sc2ccccc21,14µM,.,.,?
SMILES,rTrxR1 inhibitor,KAT2A inh,TrxR1 substrate,VDR inh
O=C(c1ccc(Cl)cc1)N(Cc1ccco1)Cc1ccco1,.,.,.,.
Nc1nc(Br)c2ccccc2c1-c1ccccc1,.,.,.,.
O=C(CSc1ccccn1)N1CCCC(Nc2ccccc2)C1 (configuration not stated),.,.,.,.
Cc1[nH][nH]c(=O)c1C(c1ccc(-c2ccc(F)cc2)o1)c1c(C)[nH][nH]c1=O,?,.,.,32µM
CC(=O)Nc1ccc(-c2nc3ccccc3c(=O)o2)cc1,.,.,.,.
CCOc1ccc(C(=S)NC2CCCCC2)cc1,.,.,.,.
Cc1ccc(-n2nnnc2-c2cnoc2-c2cccc(F)c2)cc1,.,.,.,50.1µM
CCOC(=O)c1oc2ccccc2c1NC(=O)c1ccco1,.,.,.,.
CC1(OC(=O)c2ccc(Cl)nc2)C(=O)C=C2C=C(c3ccc(C#N)cc3)OC=C2C1=O (configuration not stated),/,/,/,89.1µM!
CC(=O)c1ccc(NC(=O)CC2Sc3ccccc3NC2=O)cc1 (configuration not stated),.,.,.,.
Cc1ccc2c(/C=C/c3ccc(N(C)C)cc3)ccnc2c1C,.,/,.,/
COc1ccc(NC(=O)c2c(N)no[n+]2[O-])cc1,.,.,.,.
Cc1ccc(C(=O)Nc2nc(-c3ccccn3)cs2)cc1S(=O)(=O)N1CCOCC1,.,.,.,79.4µM
CCOC(=O)/C(C#N)=C\c1cc(OC)c(OC)cc1[N+](=O)[O-],.,.,.,20µM
O=C(/C=C/c1cn(-c2ccccc2)nc1-c1cccnc1)c1ccco1,.,.,.,50.1µM
CCc1ccc2nc(N(CCN(CC)CC)C(=O)c3cccs3)sc2c1,.,.,.,.
CC1(OC(=O)c2ccc(Cl)nc2)C(=O)C=C2C=C(c3ccsc3)OC=C2C1=O (configuration not stated),/,/,/,.
CCOc1ccc(NC(=O)CSC2=Nc3ccccc3C3=NC(CC(=O)NCc4ccc5c(c4)OCO5)C(=O)N23)cc1 (configuration not stated),.,.,.,.
Nc1ccc2c(c1)C(=O)N(c1ccc3ccccc3c1)C2=O,.,/,.,.
COC(=O)C1=C(C)N(c2cccc3ccccc23)C(=O)C1,25µM,.,.,.
CCOc1ccc(N2C(=O)CC(NCCNc3ccc([N+](=O)[O-])cn3)C2=O)cc1 (configuration not stated),?,.,.,.
O=C(CCc1ccccc1)NN1C(=O)C2C3C=CC(O3)C2C1=O (configuration not stated),44.7µM,.,.,.
O=C1OC(c2cccs2)=N/C1=C/c1ccc(-c2cccc(C(=O)O)c2)o1,35µM,.,.,79µM
CC(=O)c1cccc2c(O)c(C3=Nc4ccccc4C3=O)[nH]c12,?,.,.,56µM
COc1ccc(-c2ccc3c(N)c(C(=O)NCc4ccc(Cl)cc4)sc3n2)cc1,.,20µM,.,.
SMILES,rTrxR1 inhibitor,KAT2A inh,TrxR1 substrate,VDR inh
CCCN(CCC)C(=O)c1cc([N+](=O)[O-])cc2c1-c1ccc([N+](=O)[O-])cc1C2=C(C#N)C#N,13µM,?,.,40µM
C[N+]1(CC2COC(c3ccccc3)(C3CCCCC3)O2)CCCCC1 (configuration not stated),/,22.4µM,/,.
C=CCCCCCCCCCCCc1ccco1,/,?,/,25.1µM
FC(F)Oc1ccc(/C=N/n2c(Cc3ccc(Br)cc3)n[nH]c2=S)cc1,.,?,.,79µM
O=S(=O)(c1ccccc1Cl)N1CCN(c2nc(-c3cccs3)nc3ccccc23)CC1,.,/,.,.
O=C(O)/C=C/c1cn(Cc2ccccc2)nc1-c1ccccc1,.,.,.,.
O=C1N(c2ccccc2)C[C@@H]2C[C@@H](c3cccs3)N3CCC[C@@]123,20µM,.,.,.
Nc1c(S(=O)(=O)O)cc(Nc2ccc(Cl)cc2)c2c1C(=O)c1ccccc1C2=O,/,28.2µM,/,31.6µM
